What all share (experiment): DAPPL (digital affinity profiling via proximity ligation, sequencing); 10 mM Tris-HCl pH 7.5, 50 mM NaCl, 1 mM DTT, 4% glycerol, room temperature, 30 min; GST-TFs on glutathione beads, 16-mer random dsDNA library, 0.1% formaldehyde crosslink after washing; high values mean tight binding
For one assay, the target named is T1, FEV (Homo sapiens, UniProt Q99581 1-238).
T1 sequence: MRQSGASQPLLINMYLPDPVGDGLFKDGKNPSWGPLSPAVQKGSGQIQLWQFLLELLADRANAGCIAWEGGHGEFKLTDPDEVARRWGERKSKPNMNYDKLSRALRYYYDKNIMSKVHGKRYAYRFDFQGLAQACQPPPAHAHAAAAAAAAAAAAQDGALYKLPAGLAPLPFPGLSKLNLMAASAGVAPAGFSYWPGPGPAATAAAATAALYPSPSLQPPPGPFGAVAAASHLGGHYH
Particulars: protein: recombinant; tags: N-terminal GST; dsDNA, one strand shown. An outline of the steps: (§1)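 Yeast served to express human transcription factors as GST fusions, which were then captured on glutathione beads and labelled with DNA barcodes. Pooled with a tag-only sample, they were incubated with 200 nmole of a 16-mer random double-stranded DNA library for 30 min at room temperature in Tris/NaCl/DTT/glycerol buffer, washed, crosslinked with 0.1% formaldehyde, ligated by proximity, amplified by PCR and sequenced. Dividing each hexamer's read frequency for a factor by its frequency for the tag-only sample gives the binding signal.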

The target in another assay is ETV5 (Homo sapiens, UniProt P41161 1-510). Particulars: protein: recombinant; tags: N-terminal GST; dsDNA, one strand shown. An outline of the steps: as §1
The target of the next assay is HSF1 (Homo sapiens, UniProt Q00613 1-529). The settings on record: protein: recombinant; tags: N-terminal GST; chain copies: 3; dsDNA, one strand shown. An outline of the steps:
as §1

The target of a further assay is T2, SPIC (Homo sapiens, UniProt Q8N5J4 1-248).
T2 sequence: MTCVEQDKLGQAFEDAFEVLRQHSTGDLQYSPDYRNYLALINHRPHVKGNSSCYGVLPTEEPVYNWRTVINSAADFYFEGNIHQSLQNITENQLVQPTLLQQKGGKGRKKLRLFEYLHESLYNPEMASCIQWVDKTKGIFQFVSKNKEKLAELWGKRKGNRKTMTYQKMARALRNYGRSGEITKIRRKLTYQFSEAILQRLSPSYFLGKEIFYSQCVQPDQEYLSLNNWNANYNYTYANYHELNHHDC
The settings on record: protein: recombinant; tags: N-terminal GST; dsDNA, one strand shown. An outline of the steps: as §1

Another assay has as its target ELF4 (Homo sapiens, UniProt Q99607 1-663). The settings on record: protein: recombinant; tags: N-terminal GST; dsDNA, one strand shown. An outline of the steps: as §1
In the next assay the target is T3, ELK4 (Homo sapiens, UniProt P28324-2 1-405).
T3 sequence: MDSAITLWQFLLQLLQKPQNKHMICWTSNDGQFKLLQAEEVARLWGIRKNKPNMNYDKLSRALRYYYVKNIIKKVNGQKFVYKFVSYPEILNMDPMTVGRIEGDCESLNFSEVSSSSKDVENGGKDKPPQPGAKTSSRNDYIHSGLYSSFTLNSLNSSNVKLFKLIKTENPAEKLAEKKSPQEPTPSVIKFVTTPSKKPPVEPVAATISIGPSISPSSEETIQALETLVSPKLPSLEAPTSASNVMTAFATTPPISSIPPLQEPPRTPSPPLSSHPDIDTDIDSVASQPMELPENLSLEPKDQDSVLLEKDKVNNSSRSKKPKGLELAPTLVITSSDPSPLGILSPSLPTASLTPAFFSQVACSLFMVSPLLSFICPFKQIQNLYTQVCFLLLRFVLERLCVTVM
The settings on record: protein: recombinant; tags: N-terminal GST; dsDNA, one strand shown. An outline of the steps:
as §1

A further assay addresses T4, ETV2 (Homo sapiens, UniProt O00321 1-342).
T4 sequence: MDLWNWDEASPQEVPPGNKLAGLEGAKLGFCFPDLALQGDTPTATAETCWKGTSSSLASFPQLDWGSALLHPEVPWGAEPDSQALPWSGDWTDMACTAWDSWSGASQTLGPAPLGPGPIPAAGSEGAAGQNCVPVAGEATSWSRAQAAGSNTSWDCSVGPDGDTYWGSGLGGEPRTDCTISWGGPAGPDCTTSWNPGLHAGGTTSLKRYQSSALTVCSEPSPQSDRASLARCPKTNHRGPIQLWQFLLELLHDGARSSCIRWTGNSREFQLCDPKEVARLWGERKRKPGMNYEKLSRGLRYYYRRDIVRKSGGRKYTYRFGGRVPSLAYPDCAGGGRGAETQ
The settings on record: protein: recombinant; tags: N-terminal GST; dsDNA, one strand shown. In a few lines: as §1

In another assay the target is T5, ELF3 (Homo sapiens, UniProt P78545 1-371).
T5 sequence: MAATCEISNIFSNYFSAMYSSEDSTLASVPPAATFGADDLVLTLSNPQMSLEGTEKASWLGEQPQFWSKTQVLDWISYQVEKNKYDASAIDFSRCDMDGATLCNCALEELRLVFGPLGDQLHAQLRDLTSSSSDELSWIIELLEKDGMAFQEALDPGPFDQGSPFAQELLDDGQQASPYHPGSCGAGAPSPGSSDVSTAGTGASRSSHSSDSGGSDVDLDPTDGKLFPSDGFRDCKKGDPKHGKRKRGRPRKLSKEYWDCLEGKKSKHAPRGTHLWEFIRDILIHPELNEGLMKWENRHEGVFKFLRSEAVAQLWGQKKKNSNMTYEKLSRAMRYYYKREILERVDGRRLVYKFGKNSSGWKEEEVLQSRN
The settings on record: protein: recombinant; tags: N-terminal GST; dsDNA, one strand shown. In a few lines:
as §1

The target of a further assay is CRX (Homo sapiens, UniProt O43186 1-299). Particulars: protein: recombinant; tags: N-terminal GST; dsDNA, one strand shown. An outline of the steps:
as §1

Another assay addresses ETV1 (Homo sapiens, UniProt P50549 1-477). Particulars: protein: recombinant; tags: N-terminal GST; dsDNA, one strand shown. An outline of the steps:
as §1

The target in another assay is T6, ERF (Homo sapiens, UniProt P50548 1-548).
T6 sequence: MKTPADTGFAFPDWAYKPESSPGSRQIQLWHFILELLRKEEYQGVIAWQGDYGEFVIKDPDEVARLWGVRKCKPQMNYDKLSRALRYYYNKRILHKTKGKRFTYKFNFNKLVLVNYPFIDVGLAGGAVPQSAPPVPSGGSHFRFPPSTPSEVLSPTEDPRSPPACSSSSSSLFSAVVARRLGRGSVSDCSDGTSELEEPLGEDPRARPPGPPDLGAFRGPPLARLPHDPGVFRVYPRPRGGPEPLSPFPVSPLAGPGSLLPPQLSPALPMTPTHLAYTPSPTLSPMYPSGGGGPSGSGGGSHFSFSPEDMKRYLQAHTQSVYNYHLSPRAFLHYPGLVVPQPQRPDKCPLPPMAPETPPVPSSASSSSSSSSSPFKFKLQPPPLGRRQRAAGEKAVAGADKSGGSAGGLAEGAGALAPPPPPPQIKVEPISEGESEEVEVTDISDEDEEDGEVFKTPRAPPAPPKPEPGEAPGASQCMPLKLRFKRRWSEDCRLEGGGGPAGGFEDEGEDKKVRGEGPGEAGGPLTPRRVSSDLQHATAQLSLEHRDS
The settings on record: protein: recombinant; tags: N-terminal GST; dsDNA, one strand shown. In a few lines:
as §1

A further assay deals with T7, ETV3L (Homo sapiens, UniProt Q6ZN32 1-361).
T7 sequence: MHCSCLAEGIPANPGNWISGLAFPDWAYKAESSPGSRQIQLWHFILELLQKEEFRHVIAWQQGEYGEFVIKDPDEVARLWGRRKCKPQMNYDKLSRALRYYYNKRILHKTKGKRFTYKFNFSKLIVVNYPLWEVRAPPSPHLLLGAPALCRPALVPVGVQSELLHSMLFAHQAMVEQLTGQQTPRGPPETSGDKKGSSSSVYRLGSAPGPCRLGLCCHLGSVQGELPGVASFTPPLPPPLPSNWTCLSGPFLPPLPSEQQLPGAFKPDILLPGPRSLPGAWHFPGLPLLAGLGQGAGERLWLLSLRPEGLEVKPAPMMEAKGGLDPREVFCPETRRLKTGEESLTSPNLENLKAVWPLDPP
Particulars: protein: recombinant; tags: N-terminal GST; dsDNA, one strand shown. In a few lines: as §1

Another assay addresses T8, ETS2 (Homo sapiens, UniProt P15036 1-469).
T8 sequence: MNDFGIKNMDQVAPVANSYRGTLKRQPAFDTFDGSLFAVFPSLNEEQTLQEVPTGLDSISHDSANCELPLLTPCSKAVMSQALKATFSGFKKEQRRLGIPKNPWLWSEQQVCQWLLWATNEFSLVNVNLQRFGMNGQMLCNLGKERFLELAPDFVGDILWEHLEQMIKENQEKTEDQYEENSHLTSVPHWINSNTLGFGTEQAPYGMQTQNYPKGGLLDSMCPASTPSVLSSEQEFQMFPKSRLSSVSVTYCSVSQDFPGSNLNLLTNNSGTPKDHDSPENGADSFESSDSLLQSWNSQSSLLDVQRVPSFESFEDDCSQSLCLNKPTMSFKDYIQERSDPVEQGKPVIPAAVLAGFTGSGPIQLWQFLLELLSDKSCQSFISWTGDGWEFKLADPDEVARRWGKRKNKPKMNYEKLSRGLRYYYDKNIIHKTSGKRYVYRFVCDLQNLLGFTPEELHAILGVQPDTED
The settings on record: protein: recombinant; tags: N-terminal GST; dsDNA, one strand shown. In a few lines: as §1

A further assay deals with T9, SPDEF (Homo sapiens, UniProt O95238 1-335).
T9 sequence: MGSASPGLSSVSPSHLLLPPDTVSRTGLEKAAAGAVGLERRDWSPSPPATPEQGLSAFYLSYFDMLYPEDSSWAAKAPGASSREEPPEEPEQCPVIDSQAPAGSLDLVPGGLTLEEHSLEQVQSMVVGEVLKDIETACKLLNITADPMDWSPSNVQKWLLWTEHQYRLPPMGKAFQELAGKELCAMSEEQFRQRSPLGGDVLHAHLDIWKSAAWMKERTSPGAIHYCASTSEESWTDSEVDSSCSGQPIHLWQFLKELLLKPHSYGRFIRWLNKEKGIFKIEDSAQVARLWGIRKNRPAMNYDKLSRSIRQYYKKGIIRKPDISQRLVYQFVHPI
The settings on record: protein: recombinant; tags: N-terminal GST; dsDNA, one strand shown. An outline of the steps:
as §1

The target of a further assay is T10, ETV7 (Homo sapiens, UniProt Q9Y603 1-341).
T10 sequence: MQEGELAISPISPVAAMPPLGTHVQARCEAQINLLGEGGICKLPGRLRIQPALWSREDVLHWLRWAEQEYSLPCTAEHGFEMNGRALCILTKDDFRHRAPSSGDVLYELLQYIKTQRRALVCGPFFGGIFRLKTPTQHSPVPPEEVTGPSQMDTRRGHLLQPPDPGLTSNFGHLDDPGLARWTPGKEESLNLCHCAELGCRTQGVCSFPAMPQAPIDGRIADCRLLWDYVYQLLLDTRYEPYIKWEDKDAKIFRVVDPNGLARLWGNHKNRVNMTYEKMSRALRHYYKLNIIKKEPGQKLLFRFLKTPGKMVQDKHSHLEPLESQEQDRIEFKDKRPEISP
Particulars: protein: recombinant; tags: N-terminal GST; dsDNA, one strand shown. In a few lines:
as §1

A further assay concerns the target T11, ELF5 (Homo sapiens, UniProt Q9UKW6-2 1-255).
T11 sequence: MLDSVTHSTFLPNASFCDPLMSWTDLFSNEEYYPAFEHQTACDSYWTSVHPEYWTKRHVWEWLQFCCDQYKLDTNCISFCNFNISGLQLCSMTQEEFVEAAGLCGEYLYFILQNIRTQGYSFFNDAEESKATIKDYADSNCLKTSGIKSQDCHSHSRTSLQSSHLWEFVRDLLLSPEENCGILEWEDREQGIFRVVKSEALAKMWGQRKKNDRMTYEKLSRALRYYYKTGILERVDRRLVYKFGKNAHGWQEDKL
The settings on record: protein: recombinant; tags: N-terminal GST; dsDNA, one strand shown. An outline of the steps: as §1

A further assay has as its target T12, ETV3 (Homo sapiens, UniProt P41162-2 1-143).
T12 sequence: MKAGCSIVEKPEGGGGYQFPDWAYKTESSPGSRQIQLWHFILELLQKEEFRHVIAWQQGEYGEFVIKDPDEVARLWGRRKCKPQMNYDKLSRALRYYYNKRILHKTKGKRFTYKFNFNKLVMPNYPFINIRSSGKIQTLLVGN
The settings on record: protein: recombinant; tags: N-terminal GST; dsDNA, one strand shown. In a few lines:
as §1

The next assay concerns the target ETV6 (Homo sapiens, UniProt P41212 1-452). The settings on record: protein: recombinant; tags: N-terminal GST; dsDNA, one strand shown. An outline of the steps:
as §1

HSF1, sequence (Q00613 whole entry): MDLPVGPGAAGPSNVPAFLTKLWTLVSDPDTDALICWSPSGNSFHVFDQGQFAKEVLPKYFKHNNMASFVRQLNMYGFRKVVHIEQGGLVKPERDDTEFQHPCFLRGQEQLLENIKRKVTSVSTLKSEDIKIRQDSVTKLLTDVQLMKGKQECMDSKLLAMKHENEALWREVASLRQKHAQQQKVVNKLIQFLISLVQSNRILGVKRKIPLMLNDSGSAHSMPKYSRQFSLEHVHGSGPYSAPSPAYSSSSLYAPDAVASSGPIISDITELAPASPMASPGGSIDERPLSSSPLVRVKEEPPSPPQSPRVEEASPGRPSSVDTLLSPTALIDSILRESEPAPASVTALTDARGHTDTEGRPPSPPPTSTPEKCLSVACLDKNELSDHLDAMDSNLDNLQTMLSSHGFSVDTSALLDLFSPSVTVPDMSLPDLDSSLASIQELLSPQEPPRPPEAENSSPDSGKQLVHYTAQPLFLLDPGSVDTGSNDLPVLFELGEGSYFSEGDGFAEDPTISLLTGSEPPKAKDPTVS
ETV6, sequence (P41212 whole entry): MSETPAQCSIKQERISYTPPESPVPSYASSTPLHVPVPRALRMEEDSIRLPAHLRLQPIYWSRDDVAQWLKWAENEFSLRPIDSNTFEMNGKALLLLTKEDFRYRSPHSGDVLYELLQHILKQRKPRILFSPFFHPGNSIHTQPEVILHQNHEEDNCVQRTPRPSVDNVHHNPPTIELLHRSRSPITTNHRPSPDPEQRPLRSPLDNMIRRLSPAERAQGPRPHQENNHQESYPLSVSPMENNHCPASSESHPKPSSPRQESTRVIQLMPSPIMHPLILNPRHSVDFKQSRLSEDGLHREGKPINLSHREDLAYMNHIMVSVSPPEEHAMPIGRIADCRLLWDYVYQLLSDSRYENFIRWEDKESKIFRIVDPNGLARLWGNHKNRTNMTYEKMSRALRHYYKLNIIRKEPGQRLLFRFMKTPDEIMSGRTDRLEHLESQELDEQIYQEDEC
CRX, sequence (O43186 whole entry): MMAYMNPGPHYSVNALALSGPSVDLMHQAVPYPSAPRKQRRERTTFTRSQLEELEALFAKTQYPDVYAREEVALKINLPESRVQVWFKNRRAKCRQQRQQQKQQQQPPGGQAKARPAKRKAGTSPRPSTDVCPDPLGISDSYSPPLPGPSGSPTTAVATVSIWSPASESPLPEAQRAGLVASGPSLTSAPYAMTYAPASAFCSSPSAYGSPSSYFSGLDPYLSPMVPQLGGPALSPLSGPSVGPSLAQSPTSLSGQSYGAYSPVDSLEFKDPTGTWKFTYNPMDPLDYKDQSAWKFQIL
ELF4, sequence (Q99607 whole entry): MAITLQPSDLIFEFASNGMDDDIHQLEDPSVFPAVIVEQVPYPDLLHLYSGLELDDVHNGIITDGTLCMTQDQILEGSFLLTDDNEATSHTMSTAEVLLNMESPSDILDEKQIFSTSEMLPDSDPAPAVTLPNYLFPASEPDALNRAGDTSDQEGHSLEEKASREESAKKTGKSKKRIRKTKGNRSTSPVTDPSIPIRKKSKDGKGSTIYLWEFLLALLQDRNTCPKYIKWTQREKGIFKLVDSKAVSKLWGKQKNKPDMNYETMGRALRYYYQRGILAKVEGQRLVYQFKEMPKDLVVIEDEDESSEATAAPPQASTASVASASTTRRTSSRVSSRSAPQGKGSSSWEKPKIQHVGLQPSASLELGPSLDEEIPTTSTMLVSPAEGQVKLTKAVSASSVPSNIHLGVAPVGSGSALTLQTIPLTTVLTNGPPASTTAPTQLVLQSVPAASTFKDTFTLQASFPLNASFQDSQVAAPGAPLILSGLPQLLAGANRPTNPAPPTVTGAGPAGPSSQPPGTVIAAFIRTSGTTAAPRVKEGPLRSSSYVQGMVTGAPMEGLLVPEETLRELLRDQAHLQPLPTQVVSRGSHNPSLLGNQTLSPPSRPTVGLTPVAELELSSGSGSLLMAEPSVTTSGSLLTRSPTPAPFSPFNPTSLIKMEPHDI
ETV5, sequence (P41161 whole entry): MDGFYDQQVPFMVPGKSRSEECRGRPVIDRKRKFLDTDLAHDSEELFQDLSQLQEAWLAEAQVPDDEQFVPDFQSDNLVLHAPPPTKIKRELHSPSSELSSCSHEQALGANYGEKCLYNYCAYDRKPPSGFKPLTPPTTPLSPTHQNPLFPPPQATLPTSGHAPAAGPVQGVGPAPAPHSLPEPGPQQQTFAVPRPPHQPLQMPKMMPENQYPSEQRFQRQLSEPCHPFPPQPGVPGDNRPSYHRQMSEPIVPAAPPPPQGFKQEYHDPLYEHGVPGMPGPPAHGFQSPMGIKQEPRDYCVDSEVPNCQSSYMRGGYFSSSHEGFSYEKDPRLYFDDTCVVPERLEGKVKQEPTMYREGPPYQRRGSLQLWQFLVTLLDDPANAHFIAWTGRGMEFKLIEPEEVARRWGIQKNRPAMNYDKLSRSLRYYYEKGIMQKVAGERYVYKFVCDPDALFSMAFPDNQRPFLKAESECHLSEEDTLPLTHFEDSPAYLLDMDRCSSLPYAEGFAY
ETV1, sequence (P50549 whole entry): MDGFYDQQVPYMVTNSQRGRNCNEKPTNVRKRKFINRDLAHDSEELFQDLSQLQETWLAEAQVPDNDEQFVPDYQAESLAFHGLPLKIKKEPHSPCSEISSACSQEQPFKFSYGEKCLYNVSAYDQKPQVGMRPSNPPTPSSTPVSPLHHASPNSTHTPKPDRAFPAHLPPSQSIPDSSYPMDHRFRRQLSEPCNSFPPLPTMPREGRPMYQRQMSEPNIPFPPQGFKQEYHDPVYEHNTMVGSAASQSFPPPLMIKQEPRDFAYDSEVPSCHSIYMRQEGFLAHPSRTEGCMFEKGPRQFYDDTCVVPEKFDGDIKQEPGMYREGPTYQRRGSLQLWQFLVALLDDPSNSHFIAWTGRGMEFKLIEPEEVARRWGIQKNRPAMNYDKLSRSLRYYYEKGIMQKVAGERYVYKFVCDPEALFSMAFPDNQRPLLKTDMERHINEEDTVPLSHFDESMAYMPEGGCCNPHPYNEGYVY

As to CTAACA, the binding signal is 1.2 fold enrichment (6-mer frequency, TF over GST control) in the assay with FEV; 1.26 fold enrichment (6-mer frequency, TF over GST control) with ETV5; 1.08 fold enrichment (6-mer frequency, TF over GST control) with HSF1; 1.26 fold enrichment (6-mer frequency, TF over GST control) with SPIC; 1.2 fold enrichment (6-mer frequency, TF over GST control) with ELF4; 1.17 fold enrichment (6-mer frequency, TF over GST control) with ELK4. The binding signal was 1.21 fold enrichment (6-mer frequency, TF over GST control) in the assay with ETV2; 1.28 fold enrichment (6-mer frequency, TF over GST control) in the assay with ELF3; 1.2 fold enrichment (6-mer frequency, TF over GST control) with CRX; 1.15 fold enrichment (6-mer frequency, TF over GST control) in the assay with ETV1; 1.29 fold enrichment (6-mer frequency, TF over GST control) with ERF; 1.22 fold enrichment (6-mer frequency, TF over GST control) with ETV3L. For the same sequence, the binding signal with ETS2 was 1.21 fold enrichment (6-mer frequency, TF over GST control); in the assay with SPDEF, 1.29 fold enrichment (6-mer frequency, TF over GST control); with ETV7, 1.16 fold enrichment (6-mer frequency, TF over GST control); in the assay with ELF5, 1.15 fold enrichment (6-mer frequency, TF over GST control); with ETV3, 1.14 fold enrichment (6-mer frequency, TF over GST control); with ETV6, 1.18 fold enrichment (6-mer frequency, TF over GST control).

The values above are taken from publication PMC7862700, “An all-to-all approach to the identification of sequence-specific readers for epigenetic DNA modifications on cytosine”.
